# IL-1B inflam inh – inflammasome signaling inhibition, IL-1 beta readout; 360,000 compounds, 4.7% hits; THP-1 LPS/ATP IL-1B secretion, AlphaLISA, 16 h; active compounds read low; activity change, % at 57.5 µM; in the data active = activity change below about -50%; inconclusive = mostly about -30% to -49%
#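 Secreted IL-1B measured by AlphaLISA bead assay after 16 h compound exposure of THP-1 cells; compounds (final up to 57.5 uM) added 1 h before LPS (250 ng/mL) and ATP (1.25 mM) stimulation; lower signal means less secretion.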
# 12-LOX inh – ALOX12 (human) lipoxygenase inhibition | P18054 | purified 12hLO, xylenol orange hydroperoxide absorbance | Potency, µM (top dose mostly 108 µM), for the others: at the top dose activity change, negative = inhibition, usual class: inhibitors | 580,000 compounds, 1.1% hits | AID 1671190; note: potency is the fitted concentration of half-maximal effect
# Target sequence (P18054 whole entry, looked up): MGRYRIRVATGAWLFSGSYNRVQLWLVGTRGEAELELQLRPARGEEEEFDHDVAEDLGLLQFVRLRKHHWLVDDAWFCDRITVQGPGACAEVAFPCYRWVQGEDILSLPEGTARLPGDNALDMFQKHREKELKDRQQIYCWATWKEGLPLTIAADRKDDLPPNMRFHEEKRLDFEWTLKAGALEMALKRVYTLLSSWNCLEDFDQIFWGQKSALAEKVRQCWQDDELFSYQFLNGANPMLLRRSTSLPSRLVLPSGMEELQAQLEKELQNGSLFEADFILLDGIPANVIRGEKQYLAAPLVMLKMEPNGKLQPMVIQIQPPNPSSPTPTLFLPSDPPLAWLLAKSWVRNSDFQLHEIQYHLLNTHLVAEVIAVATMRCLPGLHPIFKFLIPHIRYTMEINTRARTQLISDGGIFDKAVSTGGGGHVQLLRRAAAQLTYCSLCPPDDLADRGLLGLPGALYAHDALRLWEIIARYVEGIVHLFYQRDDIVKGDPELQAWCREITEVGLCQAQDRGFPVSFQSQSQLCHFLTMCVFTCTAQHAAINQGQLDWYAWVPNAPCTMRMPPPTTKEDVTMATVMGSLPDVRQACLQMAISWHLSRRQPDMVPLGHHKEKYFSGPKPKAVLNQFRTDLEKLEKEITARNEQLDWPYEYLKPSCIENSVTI
#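 Purified human 12hLO (150 nM final) in 25 mM Hepes, 0.01% Triton X-100, pH 7.0 was preincubated 15 min at room temperature with compound. Then 40 uM arachidonic acid was added, 30 min. Hydroperoxide was read by Fe-XO absorbance ratio 573/405 nm.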
# DT40 TDP1 CPT – growth inhibition of DT40 Tdp1-/-;hTDP1 cells with camptothecin (screen for TDP1 inhibitors); chicken DT40 Tdp1-/-;hTDP1 cells + 20 nM CPT, ATP luminescence, 48 h; Potency, µM (doses to about 46.2 µM), for the others: at the highest dose activity change, negative = growth inhibition, most hits filed as inhibitors; 420,000 compounds, 12% hits; AID 686979; note: potency is the fitted concentration of half-maximal effect; nearly all actives have a fitted effect of over 55% in size
#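 Chicken DT40 Tdp1-/- cells stably complemented with human TDP1 were seeded at 400 cells/well in medium containing 20 nM camptothecin, exposed to pin-transferred compounds, and grown at 37 °C for at least 48 hr. Viability was read as ATP luminescence.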
# HT1080-NT tox – kills 2HG-producing HT-1080-NT fibrosarcoma cells; HT-1080-NT fibrosarcoma viability, CellTiter-Glo ATP luminescence, 48 h; Potency, µM (highest dose often 46.1 µM), without a hit: at the top dose activity, negative = less viability, usual class: cytotoxic; 360,000 compounds, 1.6% hits;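 note: NT is the 2HG producing partner of a matched IDH1 knockdown line; potency is the fitted concentration of half-maximal effect; 0% = DMSO-treated cells and -100% = media-only wells without cells; nearly all actives have a fitted effect of over 55% in size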
#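 Viability by CellTiter-Glo luminescence after 48 h compound exposure at 37C of HT-1080-NT cells (750/well, RPMI, 5% FBS). % activity scaled between DMSO wells and medium-only wells, then curve-fitted and categorized by curve class.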
# HT1080 IDH1KD tx – HT-1080 IDH1 knockdown cell toxicity (counter line); HT-1080 IDH1 knockdown viability, ATP luminescence, 48 h; Potency, µM (highest dose often 46.1 µM), inactives show top-dose activity, negative = toxicity, most hits filed as cytotoxic; 360,000 compounds, 2% hits;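 note: potency is the fitted concentration of half-maximal effect; 0% = DMSO wells and -100% = cell-free medium wells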
#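 Using the IDH1-knockdown HT-1080 line run in the same batch and compound series as the NT line, viability after 48 h at 37 °C was determined by CellTiter-Glo luminescence and expressed as % activity.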
# TDP1 cell noCPT – qHTS for Inhibitors of human tyrosyl-DNA phosphodiesterase 1 (TDP1): qHTS in cells in absence of CPT; DT40 Tdp1-/- hTDP1 cells, no CPT, ATP luminescence, 48 h; 420,000 compounds, 15% hits; Potency, µM (doses to about 46.2 µM), without a hit: at the top dose activity change, negative = growth inhibition, usual class: inhibitors; note: potency is the fitted concentration of half-maximal effect; nearly all actives have a fitted effect of over 55% in size
#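 Readout: luminescence from CellTiter-Glo after 30 min in the dark at RT. Cells: DT40 Tdp1-/- with stable hTDP1, 400/well. Exposure: compounds alone, ≥48 hr, 37 °C.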
# The depositor's hits bear a star; i = inactive; ? = inconclusive; · = no result shown; [ ] = dose if it differs, or a comment. This excerpt belongs to a sample that is enriched for hits. Unless noted, calls come from the whole dose curve; as a rule, active = well fitted curve in the direction sought with a large enough effect; inconclusive = small, poorly fitted or top-dose-only effect, or another doubt; inactive = no such curve, though single readings can be large; an effect the other way counts as inactive or inconclusive. Unless noted, % is set by controls: 0 for no effect and ±100 for the full control effect.
SMILES,IL-1B inflam inh,12-LOX inh,DT40 TDP1 CPT,HT1080-NT tox,HT1080 IDH1KD tx,TDP1 cell noCPT
CN1CCN(c2cc(N3CCc4ccccc4C3)c(F)cc2[N+](=O)[O-])CC1,-51*,?,16µM*,-2%,-25%,21µM*
Cc1ccc(/C=C/C(=O)O)c(C)c1,·,12%,·,·,·,·
Cc1cc(C)c(NC(=O)Nc2ccc3c(c2)OCO3)c(C)c1,-3,i,12µM*,3%,3%,?
Cc1cccc(C)c1NC(=O)c1c[nH]c2ccccc12,-21,?,18µM*,-19%,-25%,26µM*
CCOC(=O)c1c(NC(=O)c2cc3n(n2)C(C(F)(F)F)CC(c2ccccc2)N3)sc(C)c1C (stereo unspecified),9,-16%,?,0%,-2%,15µM*
CCCCOC(=O)c1ccc(NC(=O)COC(=O)c2ccc3nc(C)c(C)nc3c2)cc1,·,7%,·,·,·,·
Cc1ccc(S(=O)(=O)N2CCCc3cc(NC(=O)c4ccc(Cl)cc4)ccc32)cc1,·,4%,?,·,·,?
CCOC(=O)c1c(NC(=O)C(NCCN(C)C)c2ccccc2)sc2c1CCCC2 (stereo unspecified),-108*,?,0.65µM*,?,18µM*,2.1µM*
COc1ccccc1OCC(=O)Nc1ccc(S(=O)(=O)N2CCCCCC2)cc1,-4,-9%,?,5%,-7%[9.24 µM],?
Cc1csc(NC(=O)c2nc3c(o2)CCN(Cc2ccc4[nH]ccc4c2)CC3)n1,·,54%[176 µM],·,·,·,·
COc1ccccc1OCCOCCOc1c(C)cc(C)cc1Br,-2,5%,?,4%,11%,23µM*
Nc1ccc2c(=O)[nH][nH]c(=O)c2c1,-10,-6%,-19%,16%,21%,-20%
CSCCC(NC(=O)c1ccccc1)C(=O)NCc1ccc(C(F)(F)F)cc1 (stereo unspecified),·,23%,·,·,·,·
Cc1ccc(O)c(CNc2cccc3cccnc23)c1,?,-15%,?,-23%,?,?
O=C(O)/C=C/C(=O)Nc1ccc(SC(F)(F)C(F)(F)C(F)(F)F)cc1,-54*,-3%,-17%,-29%,-25%,-14%
O=C(Nc1nc2ccccc2s1)NC1CC(=O)N(c2cccc(F)c2)C1 (stereo unspecified),·,12%,·,·,·,·
CCN(C[C@H]1N[C@@](CC)(C(=O)OC)[C@H]2C(=O)N(Cc3ccccc3)C(=O)[C@@H]12)C(=O)Nc1ccc(C(F)(F)F)cc1,-108*,27%,-9%,2%,5%,6.5µM*
CCN(CC)CCCNC(=O)c1[nH]c2ccccc2c1Sc1ccc(Cl)cc1,-76*,17%,?,21µM*,16µM*,15µM*
COc1cnc(-c2ccccn2)[nH]c1=O,-2,0%,23%,3%,20%,2%
COc1ccccc1C(=O)Nc1ccc(S(=O)(=O)N2CCN(C)CC2)cc1,0,?,-8%,-11%,-6%,-7%
CCc1ccccc1NCC(=O)Nc1sc2c(c1C#N)CCCCC2,·,-18%,·,·,·,·
Cc1ccccc1NC(=O)CNC(=O)c1ccc(C(F)(F)F)cc1,23,-27%,0%,1%,11%,-3%
Cc1ccc(N2CCN(C(=O)c3cnn(-c4ccc(F)cc4F)c3C3CCN(C(=O)OC(C)(C)C)CC3)CC2)c(C)c1,·,-17%,16µM*,·,·,23µM*
CCS(=O)(=O)c1ccc2oc(SCC(=O)NC34CC5CC(CC(C5)C3)C4)nc2c1,-23,-13%,?,-9%,-7%,13µM*
C[C@H](CO)N1C[C@H](C)[C@H](CN(C)Cc2ccncc2)Oc2ccc(NC(=O)Nc3ccc(C(F)(F)F)cc3)cc2CC1=O,-10,-4%,3.3µM*,?,?,4.6µM*

# High-throughput results as filed in PubChem BioAssay.
